Source: PubChem (several laboratories)
Rows were chosen to be rich in hits. Some 3% of all compounds tested hit in one or more screens of this group.
NALP1 inh = blocks the NALP1 inflammasome reconstituted in yeast; inhibition, % at 10 µM; S. cerevisiae NALP1/ASC/caspase-1 growth, X-gal OD620, 72 h; AID 2071; 0.61% of 280,000 active; in the data active means inhibition mostly above about 24%, no sharp cut-off; inactive means mostly below about 32%
CHT PAM = allosteric activators of human choline transporter CHT | 0.49% of 310,000 active | Q9GZV3 | B-score at 10 µM | CHT-expressing cells, membrane potential dye, choline EC20; hits give high values; LV-AA mutant CHT in HEK293 cells;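 active means initial fluorescence not abnormally high and integrated response B-score, plate-corrected, over 3 SD above library mean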
Target sequence (Q9GZV3 whole entry, looked up): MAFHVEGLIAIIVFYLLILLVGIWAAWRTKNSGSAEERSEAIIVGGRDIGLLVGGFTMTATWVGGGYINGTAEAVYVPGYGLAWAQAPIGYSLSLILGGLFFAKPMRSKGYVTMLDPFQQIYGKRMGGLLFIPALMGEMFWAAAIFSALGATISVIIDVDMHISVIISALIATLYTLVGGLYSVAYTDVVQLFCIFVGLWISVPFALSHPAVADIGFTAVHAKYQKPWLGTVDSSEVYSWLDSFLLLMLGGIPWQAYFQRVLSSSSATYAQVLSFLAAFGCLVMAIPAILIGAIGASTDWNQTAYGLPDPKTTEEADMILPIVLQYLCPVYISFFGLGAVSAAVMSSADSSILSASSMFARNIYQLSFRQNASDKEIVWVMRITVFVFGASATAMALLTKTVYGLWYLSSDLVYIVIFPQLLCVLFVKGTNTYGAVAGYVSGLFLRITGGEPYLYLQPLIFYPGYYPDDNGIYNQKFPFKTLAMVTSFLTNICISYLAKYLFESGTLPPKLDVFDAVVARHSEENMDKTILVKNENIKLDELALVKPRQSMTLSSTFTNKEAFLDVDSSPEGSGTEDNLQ
CHT block = inhibitors of human choline transporter CHT; B-score at 10 µM; Q9GZV3; 0.86% of 310,000 active; CHT-expressing cells, membrane potential dye, choline response; hits give low values;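 active means B-score over 3 SD under the library average, and starting fluorescence ratio not unusually high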;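 further: choline stimulus applied at its EC90 after an EC20 pre-addition; B-score computed on integrated fluorescence ratio after choline addition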
Mot1-301 SUMO = blocks SUMOylation pathway, rescuing yeast Mot1-301 growth. 1% of 320,000 active. growth rescue, % at 18.8 µM. S. cerevisiae Mot1-301 growth rescue, ATP luminescence, 38.5C; percent above DMSO median, 100 means doubled. AID 2716;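 active means every valid replicate shows activation above 250% relative to neutral control wells; inactive means the rest, any valid replicate at or below 250%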
NALP3 yeast inh = NALP3 inhibition in yeast; Yeast reconstituted NLRP3/ASC/caspase-1, beta-gal luminescence, 24 h; AID 2825; inhibition, % at 10 µM; 0.39% of 330,000 active;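 active means inhibition of 50% or more; inactive means inhibition below 50%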
A1 inh = inhibitors of the anti-apoptotic protein A1, read as caspase activation | MEF A1-2A-BIM cells, Caspase-Glo 3/7 luminescence, 3 h; percent of clofoctol response, vehicle zero | caspase activation, % (concentration not given with the values) | 0.066% of 330,000 active | AID 2462;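 active means over half of replicate activation scores above 10%, or exactly half above 10 with the replicate mean above 10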
CHT inh conf = human CHT inhibition, confirmatory screen; shares compounds with CHT block; 70% of 2,400 active; CHT-expressing cells, choline membrane potential dye; LV-to-AA substituted CHT, HEK293 cells; CHT activity remaining % of control (hits give low values), % at 10 µM;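 active means choline transporter activity left, mean of duplicates at 10 µM, below buffer-only control mean minus 3 SD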;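 further: depolarization triggered by choline at its EC90 following an EC20 pre-addition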
HEK293 MPD ctr = counter-screen for CHT inhibitors: effect in parental HEK293 cells; membrane potential dye, choline response; active = decrease or increase beyond buffer ±3SD; 4% of 2,400 active; membrane potential ratio readout (active if shifted either direction beyond buffer ±3SD; no single direction) at 10 µM; shares compounds with CHT block;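 further: parental cells lack the transporter so any hit is non-specific; ratio is peak minus trough fluorescence over baseline after EC90 choline challenge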
Large screens that a line does not name were inactive (follow-up assays come after a bar, where shown).

c1cncc(CSc2nnc(-c3cccnc3)n2Cc2ccco2)c1	none (no result: CHT PAM, CHT block, Mot1-301 SUMO, A1 inh)
CNc1cc(Cl)nc(SC)n1	CHT block -12 | CHT inh conf -0.4% | HEK293 MPD ctr inactive
Cc1nn(C)c(C)c1CNC(=O)Nc1ccc2c(c1)OCO2	none (no result: Mot1-301 SUMO)
CCc1ccc(-n2c(C)cc(/C=N/NC(=O)c3ccncc3)c2C)cc1	none
COc1ccc(C2=NN(C(=O)c3cccs3)C(O)(C(F)(F)F)C2)cc1 (configuration not stated)	none
COc1ccc(NC(=O)C2C3C=CC4(O3)C2C(=O)N(CCN2CCCCC2)C4C(=O)NC2CCCC(C)C2C)cc1 (configuration not stated)	none
COc1ccccc1N1CCN(C(=O)CSc2nc3ncnc(N)c3[nH]2)CC1	none
S=c1[nH]nc(-c2ccccn2)n1/N=C/c1cccc(Cl)c1	CHT block -5.7 | CHT inh conf inactive | HEK293 MPD ctr inactive
CCOc1ccc(CN2CCN(Cc3cccn3-c3cccnc3)CC2CCO)cc1 (configuration not stated)	none
COc1cc2c(cc1OC)C(/C(C#N)=N\O)=NC(C)(C)C2	none
O=C(CN(C(=O)c1csnn1)c1ccccc1)NCCc1ccccc1	none
COc1ccc(C(=O)C2CCCN(C(=O)c3noc4c3CCCC4)C2)cc1F (configuration not stated)	none | CHT inh conf 47.2% | HEK293 MPD ctr inactive
CCc1cccc(C)c1NC(=O)c1ccc(CN2CCc3ccccc3C2)cc1	CHT block -5.4 | CHT inh conf 71% | HEK293 MPD ctr inactive
C=CCn1c(CSc2nc3ccccc3s2)nnc1SCC(=O)NCc1ccccc1	CHT block -5.6 | CHT inh conf 62% | HEK293 MPD ctr inactive
CCCOc1ccc(C(CC(=O)O)NC(=O)c2cccs2)cc1 (configuration not stated)	none
COc1ccc(-c2noc(N3CCC(C(=O)Nc4ccc(OC)cc4OC)CC3)n2)cc1	CHT block -6.6 | CHT inh conf inactive | HEK293 MPD ctr inactive
Cn1c(CN2CCCCC2)nc2cc(NC(=O)c3ccccc3Cl)ccc21	CHT block -7.49 | CHT inh conf 40.2% | HEK293 MPD ctr inactive
Cc1cccc(-n2ncc3c2CCCC3NC(=O)CCN2CCCO2)c1C (configuration not stated)	none
COc1ccc(N(C)S(=O)(=O)c2cccc(C(=O)NC3CCC(C)CC3)c2)cc1 (configuration not stated)	CHT block -6.32 | CHT inh conf 65.3% | HEK293 MPD ctr inactive
CN1CCN(c2ncc(CN3C(=O)c4ccccc4C3=O)s2)CC1	CHT block -5.3 | CHT inh conf 57% | HEK293 MPD ctr inactive
CCn1cc(C(=O)NC2CCCCCC2)c(=O)c2ccc(C)nc21	none
COc1ccc(C2=NN(c3nc(C(=O)O)cs3)C(O)(C(F)(F)F)C2)c(OC)c1 (configuration not stated)	CHT block -8.9 | CHT inh conf 42% | HEK293 MPD ctr inactive
CCN(C(=O)COC(=O)c1cc([N+](=O)[O-])ccc1N1CCOCC1)c1ccccc1	none (no result: NALP1 inh, CHT PAM, CHT block)
O=C(OCC(=O)N1CCC(Cc2ccccc2)CC1)c1cc(Br)ccc1O	none (no result: NALP1 inh, CHT PAM, CHT block)
CCNC(=O)COC(=O)CCC(=O)c1cccs1	none
COc1cc2c(cc1OC)C(CCc1ccccc1)=NCC2	none (no result: NALP1 inh)
CC[C@@H]1C=C(C)C[C@H](C)C[C@H](OC)[C@H]2O[C@@](O)(C(=O)C(=O)N3CCCC[C@H]3C(=O)O[C@H](/C(C)=C/[C@@H]3CC[C@@H](O)[C@H](OC)C3)[C@H](C)[C@@H](O)CC1=O)[C@H](C)C[C@@H]2OC	none (no result: CHT PAM, CHT block, Mot1-301 SUMO, NALP3 yeast inh, A1 inh)
CCOC(=O)CSC1=C(C#N)C(c2ccccc2)C(C(C)=O)=C(C)N1 (configuration not stated)	CHT block -5.7 | CHT inh conf inactive | HEK293 MPD ctr inactive
Cc1cccc(NC(=O)c2ccc(S(=O)(=O)N3CCC(C)CC3)cc2)n1	none
COc1ccc2c(c1)CC(C)C/C2=N\NC(=O)c1ccco1 (configuration not stated)	CHT block -9.52 | CHT inh conf 57.5% | HEK293 MPD ctr inactive
COC1=C(Nc2ccc(C)cc2)C(=O)c2ccccc2C1=O	none
O=C(CSCc1cnn(-c2ccccc2)c1-n1cccc1)NCc1cccs1	CHT block -6.55 | CHT inh conf inactive | HEK293 MPD ctr inactive
O=C1COc2ccc(C(=O)NCc3ccc4c(c3)OCO4)cc2N1	none
Oc1ccc(/C=N/n2c(-c3ccccc3)n[nH]c2=S)cc1Br	CHT block -6 | CHT inh conf 54% | HEK293 MPD ctr inactive
Cc1nc(SC2CC(=O)N(c3cc(Cl)cc(Cl)c3)C2=O)nc2c1CCCC2 (configuration not stated)	CHT block -9.2 | CHT inh conf 57% | HEK293 MPD ctr inactive
O=C(NCc1ccc2c(c1)OCO2)C1CCC(CNS(=O)(=O)c2ccc(Cl)cc2)CC1 (configuration not stated)	none
CC(C)CNC(=O)c1oc2ccccc2c1COc1ccccc1	none
CCOC(=O)c1sc(NC(=O)C2CC(=O)N(c3ccc(C)cc3)C2)nc1C (configuration not stated)	none
CN(CCC#N)C(=O)COC(=O)c1ccccc1C(=O)c1ccc(Cl)c([N+](=O)[O-])c1	CHT block -4.9 (no result: NALP3 yeast inh) | CHT inh conf 49% | HEK293 MPD ctr inactive
CCn1c(SCc2nc(-c3ccccc3)no2)nnc1-c1cccs1	CHT block -5.5 | CHT inh conf 47% | HEK293 MPD ctr inactive
CCN(CC(=O)Nc1c(F)cccc1F)C(=O)c1ccc(C)c(S(=O)(=O)N2CCCCC2)c1	none (no result: NALP1 inh)
COc1cc(/C=C2\C(=O)ON=C2c2ccccc2)cc(Cl)c1O	none (no result: Mot1-301 SUMO)
O=C(O)CC(NC(=O)c1sc2ccccc2c1Cl)c1ccc(OC2CCCC2)cc1 (configuration not stated)	CHT block -5.2 | CHT inh conf 28% | HEK293 MPD ctr inactive
COc1cc(/C=N/NC(=O)c2nnn(-c3nonc3N)c2-c2cccs2)ccc1O	none
O=[N+]([O-])c1c(Nc2cccc(O)c2)cc(Cl)c2nonc12	CHT block -7.4 | CHT inh conf 28% | HEK293 MPD ctr inactive
Cc1ccc(NC(=O)COC(=O)C2CSC3(C)CCC(=O)N23)cc1S(=O)(=O)N1CCOCC1 (configuration not stated)	CHT block -7.3 (no result: Mot1-301 SUMO) | CHT inh conf inactive | HEK293 MPD ctr inactive
CC(C)NC[C@@H](O)c1ccc(O)c(O)c1	none
Cc1ccc(C(C)C)c(OCC(=O)NN=C(CCl)CCl)c1	none
